# Several values for one entry are separate records, joined by “and”; a condition that tells them apart may be missing. Identical values can stand only once. Inconclusive results are not listed. A call without a number means that no potency is given here. Where a structure was tested more than once in an assay, its records may differ in their call. Activity calls are given as the source filed them. Calls come from the whole dose curve.
# Experiments:
# [1] = biological target: Acetylcholinesterase (Homo sapiens) (UniProt P22303); assay: Acetylcholinesterase (AChE) small molecule antagonists: colormetric cell-based qHTS assay (AID 1347395); note: nearly all actives have a fitted effect of over 30% in size; note: potency is the fitted concentration of half-maximal effect
# Method in brief: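 Quantitative HTS in attached SH-SY5Y cells: 30 min compound exposure, then 90 min with acetylthiocholine and DTNB at 37 C; colour from thiocholine reports AChE activity.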
# [2] = biological target: Acetylcholinesterase (Homo sapiens) (UniProt P22303); assay: Acetylcholinesterase (AChE) small molecule antagonists: enzyme-based qHTS assay (AID 1347397); details: Potency: AChE enzyme activity inhibition; outcome: AChE enzyme activity inhibition; note: nearly all actives have a fitted effect of over 55% in size; note: potency is the fitted concentration of half-maximal effect
# Method in brief: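 Compound or DMSO vehicle was pin-transferred onto recombinant human AChE (50 mU/mL as dispensed) and left 30 min at room temperature. Acetylthiocholine with DTNB then started the reaction, read colorimetrically 10 min later.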
# [3] = biological target: Acetylcholinesterase (Homo sapiens) (UniProt P22303); assay: Acetylcholinesterase (AChE) small molecule antagonists: fluorescence cell-based qHTS assay (AID 1347398); details: Potency: AChE activity; outcome: AChE activity; note: nearly all actives have a fitted effect of over 50% in size; note: potency is the fitted concentration of half-maximal effect
# Method in brief: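 Using neuroblastoma SH-SY5Y cells as the enzyme source, test chemicals are preincubated 30 min at 37 C; AChE-driven acetylthiocholine cleavage is then quantified by thiocholine-dependent Thiolite Green fluorescence after 40 min at room temperature.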
# [4] = biological target: Acetylcholinesterase (Homo sapiens) (UniProt P22303); assay: Acetylcholinesterase (AChE) small molecule antagonists: enzyme-based qHTS assay with human liver microsomes (AID 1347399); details: Potency: qHTS inhibition; outcome: qHTS inhibition; note: nearly all actives have a fitted effect of over 60% in size
# Method in brief: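 Recombinant human AChE (50 mU/mL in the enzyme mix) and human liver microsomes (0.25 mg/mL final) were preincubated with compound and NADPH (0.25 mg/mL final) for 30 min at 37 C. Acetylthiocholine/DTNB was then added; thiocholine was read colorimetrically after 10 min at room temperature.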
# Sequence of Acetylcholinesterase (Homo sapiens) (P22303 whole entry, looked up): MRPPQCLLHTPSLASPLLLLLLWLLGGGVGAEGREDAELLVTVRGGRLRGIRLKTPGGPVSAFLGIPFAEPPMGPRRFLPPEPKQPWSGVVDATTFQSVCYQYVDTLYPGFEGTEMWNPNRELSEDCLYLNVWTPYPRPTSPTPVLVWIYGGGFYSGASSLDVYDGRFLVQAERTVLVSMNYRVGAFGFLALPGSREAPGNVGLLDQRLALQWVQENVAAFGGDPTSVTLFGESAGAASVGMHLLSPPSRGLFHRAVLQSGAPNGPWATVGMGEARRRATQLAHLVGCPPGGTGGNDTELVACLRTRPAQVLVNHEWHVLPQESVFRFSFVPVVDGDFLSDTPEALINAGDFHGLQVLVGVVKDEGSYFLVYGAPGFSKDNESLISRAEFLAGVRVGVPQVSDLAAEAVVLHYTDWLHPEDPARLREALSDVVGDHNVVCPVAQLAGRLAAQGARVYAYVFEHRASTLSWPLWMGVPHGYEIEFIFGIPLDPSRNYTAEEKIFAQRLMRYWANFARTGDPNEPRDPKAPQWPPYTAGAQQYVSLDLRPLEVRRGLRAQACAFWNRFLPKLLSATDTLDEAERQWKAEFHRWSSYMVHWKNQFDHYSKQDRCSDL
structure (smiles),measurement,setting,value
CCCCCCC(O)CCOC(C)=O (stereo not given),Potency,[1],inactive
same,Potency,[2],inactive
same,Potency,[3],inactive
same,Potency,[4],inactive
CC[C@@H]([C@H](C)O)n1ncn(-c2ccc(N3CCN(c4ccc(OC[C@@H]5CO[C@@](Cn6cncn6)(c6ccc(F)cc6F)C5)cc4)CC3)cc2)c1=O,Potency,[1],inactive
same,Potency,[2],inactive
same,Potency,[3],inactive
same,Potency,[4],inactive
O=[N+]([O-])c1ccc(/C=N\O)o1,Potency,[1],inactive
same,Potency,[2],inactive
same,Potency,[3],inactive
same,Potency,[4],inactive
CCSC(=O)N(CC)CC,Potency,[1],inactive
same,Potency,[2],inactive
same,Potency,[3],inactive
same,Potency,[4],inactive
CCN1CCN(c2cc(-c3ccc(F)cc3)c3c(n2)CCCCCC3)CC1,"activity, negative = inhibition",[1],2.78% [at 23.6 µM] (inactive)
same,"activity change, negative = inhibition",[2],1.01% [at 23.6 µM] (inactive)
same,"activity change, negative = inhibition",[3],7.25% [at 23.8 µM] (inactive)
same,"activity change, negative = inhibition",[4],-1.12% [at 23.6 µM] (inactive)
Nc1nnc(-c2cccc(Cl)c2Cl)c(N)n1,Potency,[1],inactive
same,Potency,[2],inactive
same,Potency,[3],inactive
same,Potency,[4],inactive
O=S(=O)(O)c1cc(Cl)c(Cl)cc1Cl,Potency,[1],inactive
same,Potency,[2],inactive
same,Potency,[3],inactive
same,Potency,[4],inactive
C/C=C/C=C/CO,Potency,[1],inactive
same,Potency,[2],inactive
same,Potency,[3],inactive
same,Potency,[4],inactive
CC(C)OC(=O)C(O)(CC(=O)O)CC(=O)O,Potency,[1],inactive
same,Potency,[2],inactive
same,Potency,[3],inactive
same,Potency,[4],inactive
C=CC(C)(C)O,Potency,[1],inactive
same,Potency,[2],inactive
same,Potency,[3],inactive
same,Potency,[4],inactive
O=Cc1cc2ccccc2o1,Potency,[1],inactive
same,Potency,[2],inactive
same,Potency,[3],inactive
same,Potency,[4],inactive
CCCOCCO,Potency,[1],inactive
same,Potency,[2],inactive
same,Potency,[3],inactive
same,Potency,[4],inactive
Clc1ccc(Nc2nnc(Cc3ccncc3)c3ccccc23)cc1,Potency,[1],inactive
same,Potency,[2],inactive
same,Potency,[3],inactive
same,Potency,[4],inactive
CCC(C)(CCCC(C)C)OC(C)=O (stereo not given),Potency,[1],inactive
same,Potency,[2],inactive
same,Potency,[3],inactive
same,Potency,[4],inactive
CC(=O)N(O)CCCCCNC(=O)CCC(=O)N(O)CCCCCNC(=O)CCC(=O)N(O)CCCCCN,outcome,[1],inactive
same,outcome,[2],inactive
same,outcome,[3],inactive
same,outcome,[4],inactive
Cc1cc(C2(c3cc(C)c(O)cc3C)OS(=O)(=O)c3ccccc32)c(C)cc1O,Potency,[1],inactive
same,Potency,[2],inactive
same,Potency,[3],inactive
same,Potency,[4],inactive
BrCCOc1ccccc1,Potency,[1],inactive
same,Potency,[2],inactive
same,Potency,[3],inactive
same,Potency,[4],inactive
O=c1[nH]c(=O)n([C@H]2CCCO2)cc1F,Potency,[1],inactive
same,Potency,[2],inactive
same,Potency,[3],inactive
same,Potency,[4],inactive
CN(C)c1ccc(O)c2c1C[C@H]1C[C@H]3[C@H](N(C)C)C(=O)C(C(N)=O)=C(O)[C@@]3(O)C(=O)C1=C2O,Potency,[1],inactive
same,Potency,[2],inactive
same,Potency,[3],inactive
same,Potency,[4],inactive
O=C(O)Cn1cnnn1,Potency,[1],inactive
same,Potency,[2],inactive
same,Potency,[3],inactive
same,Potency,[4],inactive
CC(N)CN (stereo not given),Potency,[1],inactive
same,Potency,[2],inactive
same,Potency,[3],inactive
same,Potency,[4],inactive
O=C(CN1CCNCC1)NC1CCCCC1,Potency,[1],inactive
same,Potency,[2],inactive
same,Potency,[3],inactive
same,Potency,[4],inactive
CC(=O)OC1CCC(C(C)(C)C)CC1 (stereo not given),Potency,[1],inactive
same,Potency,[2],inactive
same,Potency,[3],inactive
same,Potency,[4],inactive
O=S(=O)(O)c1ccc(N=Nc2c(O)ccc3cc(S(=O)(=O)O)ccc23)cc1,Potency,[1],inactive
same,Potency,[2],inactive
same,Potency,[3],inactive
same,Potency,[4],inactive
[O]=[Bi],"activity, negative = inhibition",[1],1.07% [at 10.5 µM] (inactive)
same,"activity change, negative = inhibition",[2],2.59% [at 10.5 µM] (inactive)
same,"activity change, negative = inhibition",[3],3.63% [at 10.5 µM] (inactive)
same,"activity change, negative = inhibition",[4],-4.69% [at 10.5 µM] (inactive)
CN1C(C(=O)Nc2ccccn2)=C(O)c2sccc2S1(=O)=O,Potency,[1],inactive
same,Potency,[2],inactive
same,Potency,[3],inactive
same,Potency,[4],inactive
O=C(O)C(Cc1cc(I)c(O)c(I)c1)c1ccccc1 (stereo not given),Potency,[1],inactive
same,Potency,[2],inactive
same,Potency,[3],inactive
same,Potency,[4],inactive
O=[N+]([O-])c1ccc2nc[nH]c2c1,Potency,[1],inactive
same,Potency,[2],inactive
same,Potency,[3],inactive
same,Potency,[4],inactive
CCN(C=O)CC,Potency,[1],inactive
same,Potency,[2],inactive
same,Potency,[3],inactive
same,Potency,[4],inactive
CC[C@H]1OC(=O)[C@H](C)[C@@H](O[C@H]2C[C@@](C)(OC)[C@@H](O)[C@H](C)O2)[C@H](C)[C@@H](O[C@@H]2O[C@H](C)C[C@H](N(C)C)[C@H]2O)[C@](C)(O)C[C@@H](C)CN(C)[C@H](C)[C@@H](O)[C@]1(C)O,Potency,[1],inactive
same,Potency,[2],inactive
same,Potency,[3],inactive
same,Potency,[4],inactive
C=CC(C)CCCC(C)(C)O (stereo not given),Potency,[1],inactive and 28.3 µM (active)
same,Potency,[2],inactive and 25.2 µM (active)
same,Potency,[3],inactive and 22.4 µM (active)
same,Potency,[4],inactive
CC(NCCC(c1ccccc1)c1ccccc1)c1ccccc1 (stereo not given),Potency,[1],inactive
same,Potency,[2],inactive
same,Potency,[3],inactive
same,Potency,[4],inactive
CCN(CC)c1ccc(N=Nc2ccccc2)cc1,Potency,[1],inactive
same,Potency,[2],inactive
same,Potency,[3],inactive
same,Potency,[4],inactive
CCCCCCCCCCOc1cc2c(=O)c(C(=O)OCC)c[nH]c2cc1OCC,"activity, negative = inhibition",[1],1.43% [at 10.5 µM] (inactive)
same,"activity change, negative = inhibition",[2],0.693% [at 10.5 µM] (inactive)
same,"activity change, negative = inhibition",[3],-0.416% [at 10.5 µM] (inactive)
same,"activity change, negative = inhibition",[4],-5.96% [at 10.5 µM] (inactive)
O=C(O)c1ccccc1C(c1ccc(O)cc1)c1ccc(O)cc1,Potency,[1],inactive
same,Potency,[2],inactive
same,Potency,[3],inactive
same,Potency,[4],inactive
N#Cc1ccccc1,Potency,[1],inactive
same,Potency,[2],inactive
same,Potency,[3],inactive
same,Potency,[4],inactive
COC1=C(OC)C(=O)C(CCCCCCCCCCO)=C(C)C1=O,Potency,[1],inactive
same,Potency,[2],inactive
same,Potency,[3],inactive
same,Potency,[4],inactive
CCOC(=O)C(O)c1ccccc1 (stereo not given),Potency,[1],inactive
same,Potency,[2],inactive
same,Potency,[3],inactive
same,Potency,[4],inactive
CCN(Cc1ccccc1)c1ccccc1,Potency,[1],inactive
same,Potency,[2],inactive
same,Potency,[3],inactive
same,Potency,[4],inactive
O=C1c2ccccc2Cc2ccccc21,Potency,[1],inactive
same,Potency,[2],inactive
same,Potency,[3],inactive
same,Potency,[4],inactive
Cn1c(=O)[nH]c2ncn(C)c2c1=O,Potency,[1],inactive
same,Potency,[2],inactive
same,Potency,[3],inactive
same,Potency,[4],inactive
COc1ccc(C(=O)c2ccccc2)c(O)c1,Potency,[1],inactive
same,Potency,[2],inactive
same,Potency,[3],inactive
same,Potency,[4],inactive
COc1cc(C(=O)NS(=O)(=O)c2ccccc2C)ccc1Cc1cn(C)c2ccc(NC(=O)OC3CCCC3)cc12,Potency,[1],inactive
same,Potency,[2],inactive
same,Potency,[3],inactive
same,Potency,[4],inactive
FB(F)F,Potency,[1],inactive
same,Potency,[2],inactive
same,Potency,[3],inactive
same,Potency,[4],inactive
Cc1oc(-c2ccccc2)nc1CCOc1ccc(C[C@H](Nc2ccccc2C(=O)c2ccccc2)C(=O)O)cc1,Potency,[1],inactive
same,Potency,[2],56.4 µM (active)
same,Potency,[3],inactive
same,Potency,[4],inactive
O=c1n(CC2CO2)c(=O)n(CC2CO2)c(=O)n1CC1CO1 (stereo not given),Potency,[1],inactive
same,Potency,[2],inactive
same,Potency,[3],inactive
same,Potency,[4],inactive
CCCc1nc(C)c2c(=O)[nH]c(-c3cc(S(=O)(=O)N4CCN(CC)CC4)ccc3OCC)nn12,Potency,[1],inactive
same,Potency,[2],inactive
same,Potency,[3],inactive
same,Potency,[4],inactive
CCc1cccc2c(CCO)c[nH]c12,Potency,[1],inactive
same,Potency,[2],inactive
same,Potency,[3],inactive
same,Potency,[4],inactive
CN(C)CCOC(=O)C(c1ccccc1)C1(O)CCCC1 (stereo not given),Potency,[1],inactive
same,Potency,[2],inactive
same,Potency,[3],inactive
same,Potency,[4],inactive
O=C1CCCc2ccccc21,Potency,[1],inactive
same,Potency,[2],inactive
same,Potency,[3],inactive
same,Potency,[4],inactive
CC12CCCC=C1C(=O)OC2=O (stereo not given),Potency,[1],inactive
same,Potency,[2],inactive
same,Potency,[3],inactive
same,Potency,[4],inactive
CC(=O)c1ccccn1,Potency,[1],inactive
same,Potency,[2],inactive
same,Potency,[3],inactive
same,Potency,[4],inactive
O=C(O)Cn1c(C(=O)Nc2nc(-c3ccccc3Cl)cs2)cc2ccccc21,Potency,[1],inactive
same,Potency,[2],inactive
same,Potency,[3],inactive
same,Potency,[4],inactive
Cc1ncc(CO)c(CN)c1O,Potency,[1],inactive
same,Potency,[2],inactive
same,Potency,[3],inactive
same,Potency,[4],inactive
CCCCCCCC/C=C\CCCCCCCC(=O)OC[C@@H](O)[C@H]1OC[C@H](O)[C@H]1O,Potency,[1],inactive
same,Potency,[2],inactive
same,Potency,[3],inactive
same,Potency,[4],inactive
Cc1ccc(C(=O)c2ccccc2)cc1,Potency,[1],inactive
same,Potency,[2],inactive
same,Potency,[3],inactive
same,Potency,[4],inactive
CCCCCCCC(C)=O,Potency,[1],inactive
same,Potency,[2],inactive
same,Potency,[3],inactive
same,Potency,[4],inactive
COc1cc(/C=C/c2ccccc2)oc(=O)c1,Potency,[1],inactive
same,Potency,[2],inactive
same,Potency,[3],inactive
same,Potency,[4],inactive
C/C=C/C(=O)OCC(C)C,Potency,[1],inactive
same,Potency,[2],inactive
same,Potency,[3],inactive
same,Potency,[4],inactive
CCOc1ccccc1OCC1CNCCO1 (stereo not given),outcome,[1],inactive
same,outcome,[2],inactive
same,outcome,[3],inactive
same,outcome,[4],inactive

# — PubChem BioAssay (Tox21)
